High-throughput results from PubChem BioAssay.
Hits are enriched below; roughly 3.3% of the tested compounds scored in any of these assays.
CASP6 VEID inh – human caspase-6 inhibitors, primary screen, biochemical, VEID-R110 fluorescence, single point, set 2 | AID 686996, 2013 | actives 0.53% (n = 350,000) | purified caspase-6, Z-VEID-R110 cleavage fluorescence | P55212 | inhibition, % at 12.5 µM;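 active means mean inhibition across replicates at least about 35%, with every replicate also reaching that limit, limit read from the data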;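 further: 0% = median of neutral control wells and 100% = no fluorescence left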
SIRT5 inh – SIRT5 desuccinylase inhibitors, primary screen, biochemical, fluorescence imaging, single point, set 5; AID 652115, 2013; inhibition, % at 15 µM; Purified SirT5, succinyl-peptide AMC, trypsin-coupled fluorescence; actives 1.1% (n = 330,000); NAD-dependent protein deacylase sirtuin-5, mitochondrial (Homo sapiens), Q9NXA8; in the data active means inhibition above about 15%
Target sequence (Q9NXA8 whole entry, looked up): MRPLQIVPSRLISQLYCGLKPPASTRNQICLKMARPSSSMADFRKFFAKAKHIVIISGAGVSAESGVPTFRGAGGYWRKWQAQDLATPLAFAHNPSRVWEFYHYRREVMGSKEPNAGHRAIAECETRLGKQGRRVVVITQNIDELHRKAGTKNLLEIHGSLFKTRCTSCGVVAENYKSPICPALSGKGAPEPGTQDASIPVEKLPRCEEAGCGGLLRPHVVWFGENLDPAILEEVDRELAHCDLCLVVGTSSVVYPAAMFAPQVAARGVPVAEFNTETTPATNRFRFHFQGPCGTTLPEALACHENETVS
ERAP1 inh – human ERAP1 aminopeptidase inhibitors, primary screen, biochemical, single point, plate reader; AID 652197, 2013; actives 0.15% (n = 340,000); Endoplasmic reticulum aminopeptidase 1 (Homo sapiens), Q9NZ08; inhibition, % at 10.7 µM; recombinant ERAP1, Leu-AMC fluorescence, 60 min;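 active means mean replicate inhibition of at least 30%, or all replicates individually reaching that 30% level; inactive means mean below 30% and not every replicate reaching it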;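 further: 0% = neutral control wells and 100% = L-leucinethiol positive control wells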
FGF22 binding – binders of human FGF22 protein, primary screen, FGF22 synaptogenesis inhibitor project, biophysical, thermal shift, single point; Fibroblast growth factor 22 (Homo sapiens), Q9HCT0; AID 651658, 2012; recombinant FGF22 thermal shift, SYPRO orange fluorescence; percent of sucrose octasulfate shift, DMSO zero; actives 1.5% (n = 340,000); activity (Tm shift, normalised), % at 9.99 µM;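 active means mean Tm shift, scaled 0 neutral to 100 positive control, at about 1.3% or above, every replicate too, limit read from the data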
Target sequence (Q9HCT0 whole entry, looked up): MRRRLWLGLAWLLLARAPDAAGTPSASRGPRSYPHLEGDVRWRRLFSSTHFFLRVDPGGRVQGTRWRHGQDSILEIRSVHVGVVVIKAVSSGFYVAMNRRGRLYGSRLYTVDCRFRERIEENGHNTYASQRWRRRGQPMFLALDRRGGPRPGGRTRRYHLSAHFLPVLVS
INS-1E GSIS act – GLuc luminescence reporter in INS-1E cells, primary screen for activators of glucose-dependent secretion of insulin; INS-1E GLuc reporter insulin secretion, 2-3 h; activation, % at 16.6 µM; actives 0.61% (n = 370,000);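 active means lowest replicate activation of at least 40%, so every replicate reaches that level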;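 further: 0% = median of neutral control wells and 100% = median of IBMX positive control wells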
The depositor's hits bear a star; · = not tested or not shown.

SMILES	CASP6 VEID inh	SIRT5 inh	ERAP1 inh	FGF22 binding	INS-1E GSIS act
N/C(=N\OC(=O)c1ccc2ccccc2c1)c1ccccn1	-1	-2	0	45*	6
Cc1noc(C)c1NC(=O)N(C)C[C@@H]1OCc2ccccc2-c2ccccc2C(=O)N([C@H](C)CO)C[C@H]1C	1	-9	-2	0	-3
CN1CCN(S(=O)(=O)c2cccc(C(=O)N3CCN(c4ccccc4)CC3)c2)CC1	4	17*	-5	0	15
COc1ccc(CN(C(=O)c2ccco2)c2ccc(C)c(C)c2)cc1	4	112*	0	0	4
O=C(N/N=C\c1ccc(CNS(=O)(=O)c2ccccc2)o1)C(=O)Nc1ccc(F)cc1	0	-2	1	0	16
O=C(O)C(c1ccccc1)N1C(=O)/C(=C\c2ccc(-c3ccc(Br)cc3)o2)SC1=S (configuration not stated)	71*	54*	-2	0	-26
C[C@@H]1CCCCO[C@@H](CN(C)C(=O)CCCN(C)C)[C@H](C)CN([C@@H](C)CO)C(=O)c2cc(NC(=O)CCCN(C)C)ccc2O1	1	-3	-3	0	34
O=Cc1ccc(-n2cc(C=O)c3ccccc32)cc1	0	2	4	43*	-6
O=[N+]([O-])c1ccc(-c2nnc3n2CCCCC3)cc1	0	0	-2	0	2
O=C(C1CCC1)N1CCCCN2[C@H](CO)[C@H](c3ccc(C#CC4CCCC4)cc3)[C@H]2C1	0	3	-4	0	·
O=C(NCC(F)(F)F)[C@@H]1[C@@H](CO)[C@@H]2Cn3c(ccc(-c4ccncc4)c3=O)[C@@H]2N1Cc1ccncc1	3	-13	-6	0	15
CC(=O)Nc1ccc(NC(=O)CCC(=O)Oc2ccc(C)cc2)cc1	-3	9	-9	0	7
NC1=NC(=O)/C(=C/c2cccc(F)c2)S1	0	-2	-1	0	5
COc1cccc(C(=O)OCC(=O)N2CCc3ccccc32)c1OC	1	2	-4	41	7
O=C(Nc1cccc(F)c1)N1CCCCN2[C@H](C1)[C@H](c1ccc(-c3ccccc3F)cc1)[C@@H]2CO	-1	2	-1	-1	-6
CN(C)C(=O)c1cccc(-c2ccc3n(c2=O)C[C@H]2[C@H](CO)[C@@H](C(=O)NCC(F)(F)F)[C@@H]3N2C)c1	0	-7	0	0	7
O=C(Cn1sc2ccccc2c1=O)Nc1ccc(F)cc1	-2	-3	29	43*	31
C[C@H](CO)N1C[C@H](C)[C@H](CN(C)C(=O)Nc2cccc3ccccc23)Oc2ccc(NC(=O)C3CCCCC3)cc2CC1=O	·	0	4	0	-7
COc1ccc(C(=O)NC(=S)Nc2ccc(CN3CCOCC3)cc2)cc1	-2	-6	-1	0	2
CC(/C=C1\SC(=S)N(CCC(=O)Nc2cccc(C(=O)O)c2)C1=O)=C\c1ccccc1	70*	14	-5	0	-14
Cc1cccc(-c2ccc([C@H]3[C@H]4CN(S(=O)(=O)c5cccc(F)c5)CC(=O)N4[C@H]3CO)cc2)c1	-1	19*	-3	0	-17
COc1ccc(CCNC(=O)c2cnc3scc(C)n3c2=O)cc1OC	-2	1	4	0	61*
CCCNC(=O)N(C)C[C@H]1Oc2cc(C#CCC(C)C)ccc2S(=O)(=O)N([C@@H](C)CO)C[C@@H]1C	2	4	-1	0	-14
C[C@@H]1CCCCO[C@H](CN(C)S(C)(=O)=O)[C@@H](C)CN([C@@H](C)CO)C(=O)c2cc(NC(=O)Nc3ccccc3)ccc2O1	-2	3	0	0	-17
C/C(CC(=O)Nc1ccc(Cl)cc1Cl)=N\NC(=O)C(=O)N1CCCC1	3	-8	2	0	-28
SMILES	CASP6 VEID inh	SIRT5 inh	ERAP1 inh	FGF22 binding	INS-1E GSIS act
Cc1noc(C)c1S(=O)(=O)Nc1ccc2c(c1)C(=O)N([C@H](C)CO)C[C@@H](C)[C@@H](CN(C)Cc1ccc(C(=O)O)cc1)OCCCC[C@H](C)O2	-1	-4	0	1.3*	22
COC(=O)c1cn(NC(=O)Cn2nc([N+](=O)[O-])c(Br)c2C)c(=O)c2ccccc12	-4	5	7	43*	8
O=C(Cc1ccccc1)N[C@H]1C=C[C@@H](CC(=O)N2CCCCC2)O[C@H]1CO	1	7	-2	1	-5
COc1ccc(Nc2nc(NCc3cccs3)nc3ccsc23)cc1OC	0	·	1	0	48*
O=C(C[C@@H]1CC[C@H]2[C@@H](COC[C@@H](O)CN2CC2CCOCC2)O1)N1CCOCC1	-3	2	0	0	-6
CCOC(=O)c1c(-n2cnnn2)sc2c1CCCC2	4	-5	0	0	60*
COc1ccc(OC)c(N(CC(=O)Nc2ccccc2)S(C)(=O)=O)c1	37*	-4	2	0	-3
Cc1noc(C)c1S(=O)(=O)Nc1ccc2c(c1)C(=O)N([C@H](C)CO)C[C@@H](C)[C@@H](CN(C)Cc1ccc(C(F)(F)F)cc1)OCCCC[C@@H](C)O2	-3	24*	0	0	-26
Cc1onc(-c2ccccc2)c1C(=O)N(Cc1ccco1)Cc1cccs1	47*	0	3	0	-22
CCc1ccc(C(=O)NNC(=S)Nc2ccc(S(N)(=O)=O)cc2)s1	2	3	-2	1.8*	-8
CCOc1ccc(CCNC(=O)COc2cccc(-n3cnnn3)c2)cc1OCC	-1	-2	-1	0	44*
C[C@@H]1OC(Nc2ccc(N=Nc3ccccc3)cc2)[C@H](O)[C@H](O)[C@H]1O (some centres not stated)	1	3	17	0	·
C=C(C)CN(CC)C(=O)CSc1nc(O)cc(=O)n1C1CCCC1	-2	1	5	43*	-7
NC(N)=N/N=C/c1ccc(OCc2ccccc2)c(OCc2ccccc2)c1	·	4	-23	0	439*
Cc1nn(Cc2ccccc2)c(C)c1/C=N/NC(=O)c1cccnc1	0	2	-3	0	17
COc1cccc(NC(=O)N(C)C[C@H]2Oc3cc(C#Cc4ccc(F)cc4)ccc3S(=O)(=O)N([C@@H](C)CO)C[C@H]2C)c1	3	13	3	1	-14
CC(C)C#Cc1ccc2c(c1)O[C@@H](CN(C)C(=O)CC1CC1)[C@@H](C)CN([C@@H](C)CO)S2(=O)=O	·	·	·	-1	-8
O=C(NC1CCCC1)C(c1ccccc1)N(C(=O)c1csnn1)C1CCCC1 (configuration not stated)	-1	-2	-3	0	2
